Measured values published in PubChem BioAssay AID2401 (Southern Research Specialized Biocontainment Screening …, 2010).
In all, about 2,200 compounds went through this assay and about 530 (24%) were called active. These entries were drawn from the full list. Measured potencies and affinities stand elsewhere. Unmarked numbers belong to inactive results.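 Rule for the calls: active = inhibition above a set limit at one or more concentrations of the dose series; inactive = inhibition under that limit at every dose.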

Test: nmpC-GFP reporter counter-screen in S. Typhimurium, dose response, counter-screen for PhoP regulon inhibitor project, Salmonella Typhimurium, GFP fluorescence (AID 2401);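 note: S. typhimurium with Mg-insensitive nmpC-GFP reporter grown at 10 µM Mg2+; drop in reporter fluorescence reflects general culture growth inhibition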
Details: 4 h; series mostly up to 150 µM; inhibition: at the top concentration

Row | SMILES | inhibition
1 | O=S(=O)(Nc1ccc2c(c1)nc1n2CCN(Cc2ccccc2)C1)c1ccc(Cl)cc1 | 6.97%
2 | Nc1cccc(-c2nc3ccc(N)cc3s2)c1 | 5.38%
3 | O=C(NCc1ccco1)c1ccc(Br)s1 | 17.5%
4 | Cn1c(=N)n(CC(=O)c2ccc(Br)s2)c2ccccc21 | 28.3%
5 | O=C(Nc1cccn(Cc2c(Cl)cccc2Cl)c1=O)c1ccccc1Cl | -24.5%
6 | Cc1cccc(OCCCSc2nc3ccc(C)cc3[nH]2)c1 | -8.67%
7 | CCCCCCOC(=O)Sc1nc2ccccc2o1 | -11.3%
8 | Clc1ccc(OCCn2cnc3ccccc32)cc1 | -6.12%
9 | COc1ccc(/C=C/C(=O)O)cc1COc1cccc(C)c1 | -6.94%
10 | COc1ccccc1OCc1ccc(C(=O)N2CCN(C(=O)c3ccco3)CC2)cc1 | -36.5%
11 | S=C(Nc1ccccc1)Nc1nc2ccccc2n1CCOc1ccc(Cl)cc1 | 4.16%
12 | COc1ccc(C(=O)C(CO)Oc2ccccc2OC)cc1OC (stereo not given) | -26%
13 | COc1ccccc1NC(=S)NNC(=O)c1c(Cl)c(C)nn1C | -25.9%
14 | Cc1ccc(Nc2nc(CSc3nnc(-c4cccnc4)n3-c3ccccc3F)cs2)cc1 | -13%
15 | O=C(c1cccc(S(=O)(=O)N2CCOCC2)c1)N1CCCC1 | -2.72%
16 | O=C(c1ccccc1)N1CCSC1=S | 3.7%
17 | Cn1c(-c2ccc3nc(N)sc3c2)nc2cc(N)ccc21 | 3.83%
18 | Nc1ccc(Nc2ccccc2N)cc1 | 30.3%
19 | Cc1cc2c(c(=O)n1C)C(Cc1ccccc1)C(C#N)=C(N)O2 (stereo not given) | -10.2%
20 | O=C(CSc1nc2[nH]ncc2c(=O)[nH]1)N1CCCCC1 | 7.9%
21 | C=CCNC(=S)NNC(=O)c1cccn(Cc2ccc(Cl)cc2)c1=O | 5.72%
22 | COc1ccc(-c2cc(N3CCCC3)n3ncnc3n2)cc1 | 19.9%
23 | COC(=O)Cn1c(C)nc2ccccc21 | -8.98%
24 | Cc1ccc(OCc2nc3ccccc3[nH]2)cc1 | -11.2%
25 | COc1ccc(OCCSc2nnc3sc4ccccc4n23)cc1 | -14.9%

Row | SMILES | inhibition
26 | CNc1ncc(Cc2ccccc2)s1 | -8.16%
27 | CCn1c(SCc2ccc(F)cc2)nnc1C1CCN(S(=O)(=O)c2ccc(OC)cc2)CC1 | -14.3%
28 | O=C1CC(c2ccco2)CC(O)=C1C=Nc1cc(Cl)cc(Cl)c1 (stereo not given) | -34.6%
29 | c1csc(C2Nc3ccccc3-c3nc4ccccc4n32)c1 (stereo not given) | 8.7%
30 | C=CCOc1ccc(Br)cc1/C=N/O | -15.1%
31 | O=C(Cc1cn2ccsc2n1)Nc1ccccc1Oc1ccccc1 | -15%
32 | CCn1c2ccccc2c2cc(N)ccc21 | 27.9%
33 | CC(C)(C)c1ccc(C(=O)Nc2ccc(C=C(C#N)C#N)cc2)cc1 | -12.7%
34 | C=CCNC(=O)CC(=O)N/N=C/c1ccc(C(=O)OC)cc1 | 12.4%
35 | Cc1[nH]nc2c1C(c1cc(Br)cs1)C(C#N)=C(N)O2 (stereo not given) | 9.05%
36 | Cc1cc(C)cc(-n2nc(C)cc2N)c1 | -13.9%
37 | N#CC(CC(=O)c1ccc(F)cc1)c1ccc2c(c1)OCO2 (stereo not given) | -3.09%
38 | O=c1[nH]c2ccccc2n1C1=CCCC1 | -20.4%
39 | CCn1c(Cc2c(C)[nH]c3ccccc23)n[nH]c1=S | -6.66%
40 | c1ccc2c3c([nH]c2c1)-c1[nH]ncc1CC3 | -22.3%
41 | Nc1c(C(=O)NCCc2ccc(Cl)cc2)sc2ccc(S(=O)(=O)N3CCCCC3)cc12 | 36.1%
42 | CSc1cccc(NC(=O)c2ccco2)c1 | -0.61%
43 | CC1N(C)c2cc(NC(=O)c3ccco3)ccc2C1(C)C (stereo not given) | -27.2%
44 | Cc1oc(CC(C)C)c(CN2CCCC2)c1C(=O)O | 4.83%
45 | COc1ccc2c(c1)[nH]c1c(N3CCN(Cc4ccc5c(c4)OCO5)CC3)ncnc12 | -9.05%
46 | Cc1[nH]n(-c2ncc(-c3ccc(Cl)cc3)s2)c(=O)c1C(c1ccc(Cl)cc1)C(C#N)C#N (stereo not given) | 15.4%
47 | CCN(C(C)=O)c1nc(CSc2nnc(NC(C)C)s2)cs1 | -24.8%
48 | c1ccc2[nH]c(CSc3nccs3)nc2c1 | -13.7%
49 | Cc1ccccc1OCC(=O)N/N=C/c1ccco1 | -2.6%
50 | S=c1[nH]nc(Cc2cccc3ccccc23)o1 | -10.8%

Row | SMILES | inhibition
51 | CC(=O)c1cccc(NC(=O)NCc2ccco2)c1 | -14%
52 | Cc1ccc(NC(=O)c2cc(S(=O)(=O)N3CCC4(CC3)OCCO4)ccc2F)cc1 | -20.2%
53 | O=C(c1cn(-c2ccccc2)nc1-c1cccnc1)N1CCCCC1 | -2.75%
54 | CC(=O)N1CCC(N(CCN2CCOCC2)C(=S)Nc2cccc(C)c2C)CC1 | -9.15%
55 | Cc1c(Cl)cccc1NC(=O)CSCC(N)=O | -19.7%
56 | CC(=O)Oc1c2occc2cc2ccc(=O)oc12 | 36.6%
57 | COc1cc(C2Nc3cccc4cccc(c34)N2)cc(OC)c1OC(C)=O | 13%
58 | Cc1ccc2c(c1)cc(CN(Cc1ccc3c(c1)OCO3)C(=O)c1cnccn1)c1nnnn12 | -12.1%
59 | CSc1ccc(C(=O)/C=C/c2ccc(N)cc2)cc1 | 2.91%
60 | Cc1cccc(NC(=O)c2cc(N3C(=O)CCC3=O)ccc2Cl)n1 | -12.3%
61 | O=C(CSc1nc2ccccc2s1)Nc1ccc(N2CCOCC2)c(Cl)c1 | 32.1%
62 | O=C(CSCc1ccccc1)N/N=C/c1ccccc1OCc1ccccc1 | -9.85%
63 | CN(CCO)c1cc(Sc2nc3ccccc3s2)c2nonc2c1[N+](=O)[O-] | 2.98%
64 | Cc1ccccc1-n1c(C)cc(/C=N/Nc2ccc([N+](=O)[O-])cn2)c1C | -15.1%
65 | O=C(CSc1n[nH]c(=O)[nH]c1=O)N/N=C/c1ccccc1 | -7.03%
66 | Cc1cc([N+](=O)[O-])ccc1NC(=O)Cc1ccc(F)cc1 | -6.18%
67 | Cc1ccc([N+](=O)[O-])cc1NC(=S)NC(=O)C(C)(C)C | -25.1%
68 | COc1ccc(-n2ncc(S(=O)(=O)c3ccccc3)c2-c2ccc(Cl)cc2)cc1 | -11.5%
69 | COc1ccc(Cl)cc1C(=O)Nc1ccc(NC(=O)c2ccco2)cc1 | -4.5%
70 | O=C(Nc1cccc(Cl)c1)C1C2CCC3C(CCC21)C3(Cl)Cl (stereo not given) | -13.9%
71 | COc1cccc(-n2c(N)c(C(=O)Nc3c(C)n(C)n(-c4ccccc4)c3=O)c3nc4ccccc4nc32)c1 | -17.2%
72 | COc1ccc(N2C(=O)CC(Sc3nc(C)c4c(n3)CCCC4)C2=O)cc1 (stereo not given) | -8%
73 | COc1ccc(-c2cnn3c(N)c(S(=O)(=O)C(C)(C)C)cnc23)cc1 | -1.79%
74 | Cc1ccc2nc(NNC(=O)c3ccc(S(=O)(=O)N4CCc5ccccc5C4)cc3)sc2c1 | 17.9%
75 | O=C(/C=C/c1ccc2c(c1)OCO2)N1CCN(c2ccccc2F)CC1 | -20.9%
